This is a sample that favours compounds with a hit; in the whole collection about 1.6% have one here.
FUS yeast rescue – qHTS for Suppressors of FUS Proteinopathy: Primary screen using FUS-linked yeast assay; S. cerevisiae FUS-expressing, growth rescue, OD600, 24 h; Potency, µM (highest dose often 76.6 µM), hits mostly activators; hit rate 0.24% among 390,000;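 further: plate controls were DMSO vehicle for no effect and reference control for full effect; nearly all actives have a fitted effect of over 55% in size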
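Restored growth of FUS-toxic S. cerevisiae, read as 600 nm absorbance after 24 h at 30C in galactose medium (starting OD 0.005). Controls CP55940 and DMSO.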
12-LOX inh – Primary qHTS assay for inhibitors of human arachidonate 12S-lipoxygenase (ALOX12): Round 2 | Polyunsaturated fatty acid lipoxygenase ALOX12 (Homo sapiens), P18054 | purified 12hLO, xylenol orange hydroperoxide absorbance | Potency, µM (highest dose often 108 µM), without a hit: top-dose activity change, negative = inhibition, actives largely listed as inhibitors | hit rate 1.1% among 580,000; further: on the % scale 0 is the no-effect control and ±100 the full control effect
Target sequence (P18054 whole entry, looked up): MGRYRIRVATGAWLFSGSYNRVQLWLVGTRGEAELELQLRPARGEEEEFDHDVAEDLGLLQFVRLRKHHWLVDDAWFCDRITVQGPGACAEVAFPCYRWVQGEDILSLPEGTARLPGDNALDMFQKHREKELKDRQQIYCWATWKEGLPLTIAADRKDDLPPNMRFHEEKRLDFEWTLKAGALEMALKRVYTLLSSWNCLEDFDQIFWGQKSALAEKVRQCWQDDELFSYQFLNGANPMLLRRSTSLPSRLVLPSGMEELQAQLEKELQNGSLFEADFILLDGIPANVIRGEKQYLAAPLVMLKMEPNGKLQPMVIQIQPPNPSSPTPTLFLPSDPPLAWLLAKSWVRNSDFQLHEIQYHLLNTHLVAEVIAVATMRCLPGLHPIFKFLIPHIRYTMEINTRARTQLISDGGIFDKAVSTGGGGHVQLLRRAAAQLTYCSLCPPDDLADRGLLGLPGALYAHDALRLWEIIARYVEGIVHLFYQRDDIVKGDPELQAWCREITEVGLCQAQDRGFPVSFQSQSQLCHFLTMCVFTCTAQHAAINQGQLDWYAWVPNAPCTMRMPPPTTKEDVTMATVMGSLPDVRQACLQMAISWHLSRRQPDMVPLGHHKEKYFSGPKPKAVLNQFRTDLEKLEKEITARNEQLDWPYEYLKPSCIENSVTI
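Purified human 12hLO (150 nM final) in 25 mM Hepes, 0.01% Triton X-100, pH 7.0 was preincubated 15 min at room temperature with compound. Then 40 uM arachidonic acid was added, 30 min. Hydroperoxide was read by Fe-XO absorbance ratio 573/405 nm.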
gsp antagonist – qHTS for Antagonists of gsp, the Etiologic Mutation Responsible for Fibrous Dysplasia/McCune-Albright Syndrome: qHTS; gsp-mutant cells, cAMP HTRF, 30 min; Potency, µM (titrated, usually from 76.9 µM), for inactives: top-dose activity change, negative = inhibition, actives largely listed as inhibitors; hit rate 0.4% among 340,000; AID 624288, 2012; calls by dose curve; cell line not stated here;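 further: intracellular cAMP measured with PDE inhibitor Ro 20-1724 present during compound exposure; on the % scale 0 is the no-effect control and ±100 the full control effect; nearly all actives have a fitted effect of over 65% in size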
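HTRF cAMP read-out (cAMP-d2 plus anti-cAMP antibody-K in lysis buffer, 30 min RT). Before lysis, cells are exposed to compounds with […] for 30 min at 37C in DPBS containing Ca/Mg, BSA and Tween 20.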
gsp agonist – qHTS for Agonist of gsp, the Etiologic Mutation Responsible for Fibrous Dysplasia/McCune-Albright Syndrome: qHTS | gsp mutant cells, cAMP HTRF, 30 min | Potency, µM (highest dose often 76.9 µM), inactives show at the highest dose activation (cAMP increase), hits mostly activators | hit rate 0.13% among 340,000; active means well fitted activation curve with a large enough effect; inconclusive means small, poorly fitted or top-dose-only effect, or another doubt; inactive means no such curve, though single readings can be large or run the other way; cell line not stated here;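 further: phosphodiesterase inhibitor Ro 20-1724 added with compounds to block cAMP breakdown; nearly all actives have a fitted effect of over 60% in size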
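Cells in DMEM/10% FBS with G418 were pretreated with compounds in DMSO plus […] (300 uM stock) for 30 min at 37C. cAMP was measured by HTRF (cAMP-d2 plus anti-cAMP antibody-K) after 30 min at room temperature.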
Mito fusion yeast – qHTS Assay for Small Molecule Inhibitors of Mitochondrial Division or Activators of Mitochondrial Fusion; AID 485298, 2010; hit rate 0.23% among 320,000; Potency, µM (highest dose often 46.1 µM), inactives show at the top dose growth rescue (activation), most hits filed as activators; S. cerevisiae fusion-defective mutant growth rescue, CellTiterGlo 48 h; further: % of control where 0% means no effect; nearly all actives have a fitted effect of over 45% in size
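Yeast fusion mutant, YPEG (non-fermentable carbon), compound, 48 h at 37C non-permissive; CellTiterGlo added, 10 min RT, luminescence read. Rescued growth = division inhibition.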
Starred values were filed as active, the others as inactive; [ ] = another dose, or the depositor's remark. Unless noted, the call rests on the fitted dose curve; in most records, active means well fitted curve in the direction sought with a large enough effect; inconclusive means small, poorly fitted or top-dose-only effect, or another doubt; inactive means no such curve, though single readings can be large; an effect the other way counts as inactive or inconclusive. Potency means the concentration at half of the fitted maximal effect.

How did Cc1cccc(NC(=S)NC(=O)c2ccc(-c3ccccc3)cc2)n1 do in these assays?
FUS yeast rescue: inactive; 12-LOX inh: 35.5µM*; gsp antagonist: -2.5%; gsp agonist: inconclusive; Mito fusion yeast: inconclusive

Results for CC(C)N1C(=O)C(Cc2nc3ccccc3c(=O)n2C)c2cc(Br)ccc21 (stereo not given) ?
12-LOX inh: -4.1%

What do the screens show for `Cc1ccc(CN(c2ccc(C(=O)NC(C(C)C)C(C)C)cc2)S(C)(=O)=O)cc1`?
12-LOX inh: -16.9%

How did CCCCCCCCCCSCCC(=O)O do in these assays?
12-LOX inh: 39.8µM*

Results for O=C(N/N=C/c1ccc(F)cc1)c1ccc(Br)cc1 ?
FUS yeast rescue: inactive; 12-LOX inh: -16.4%; gsp antagonist: 3.6%; gsp agonist: 39.8µM*; Mito fusion yeast: -2.9%

How did O=C(NC(Nc1nc2ccc([N+](=O)[O-])cc2s1)(C(F)(F)F)C(F)(F)F)c1ccccc1Cl do in these assays?
FUS yeast rescue: inactive; 12-LOX inh: -26.6%; gsp antagonist: 25.1µM*; gsp agonist: -1.1%; Mito fusion yeast: -17.1%

What do the screens show for `Cc1ccccc1C(=O)Nc1ccc2nc(N3CCN(C4CCCCC4)CC3)cc(C(=O)O)c2c1`?
12-LOX inh: 6.31µM*

What do the screens show for `O=C(NC(=S)NC1CCCC1)c1ccccc1`?
FUS yeast rescue: inactive; 12-LOX inh: 12.6µM*; gsp antagonist: 13.3%; gsp agonist: 4.1%; Mito fusion yeast: -7.4%

Results for CCOc1ccc(C(C)NC(=O)c2ccc(NS(=O)(=O)c3ccc(F)cc3)cc2)cc1OCC (stereo not given) ?
12-LOX inh: 7.0%

Results for O=C(CCc1nnc2n(Cc3ccc(F)cc3)c(=O)c3ccccc3n12)N1CCN(c2ccccn2)CC1 ?
FUS yeast rescue: inactive; 12-LOX inh: 14.3%; gsp antagonist: -23.4%; gsp agonist: -10.8%; Mito fusion yeast: 12.6µM*

How did COc1cc([N+](=O)[O-])ccc1NC(=O)COC(=O)c1n[nH]c2ccccc12 do in these assays?
FUS yeast rescue: inactive; 12-LOX inh: -9.5%; gsp antagonist: 39.8µM*; gsp agonist: 8.2%[15.4 µM]; Mito fusion yeast: 9.8%

Results for Cc1cc(C)c2c(=O)n(Cc3ccc(Cl)cc3)c(=O)n(-c3ccccc3)c2n1 ?
12-LOX inh: -1.3%

How did COc1ccc2c(c1)CSC(c1ccccc1)C2=O (stereo not given) do in these assays?
FUS yeast rescue: inactive; 12-LOX inh: 35.5µM*; gsp agonist: 15.9%

Results for COc1ccc(NC(=O)Cc2ccc(OC)c(OC)c2)cn1 ?
12-LOX inh: -19.2%

What do the screens show for `O=C1c2ccccc2-c2cccnc21`?
FUS yeast rescue: inactive; 12-LOX inh: 1.9%; gsp antagonist: 11.2%; gsp agonist: -0.3%; Mito fusion yeast: -4.8%

What do the screens show for `CC12CCC(C(=O)N3CCCc4ccccc43)(CC1=O)C2(C)C` (stereo not given)?
FUS yeast rescue: inactive; 12-LOX inh: 0.0%; gsp antagonist: -13.0%; gsp agonist: -4.1%; Mito fusion yeast: 7.1%

Results for CCOC(=O)C(=NC1CCCCC1)NNc1cccc(C(F)(F)F)c1 ?
FUS yeast rescue: inactive; 12-LOX inh: 50.1µM*; gsp antagonist: -0.4%; gsp agonist: 1.3%; Mito fusion yeast: 0.1%

Results for Cc1[nH]nc2ncc(C(=O)c3ccccc3O)cc12 ?
FUS yeast rescue: 12.6µM*; 12-LOX inh: -1.9%; gsp antagonist: -10.5%; gsp agonist: 25.9%; Mito fusion yeast: 3.6%

How did S=C(NCCc1ccccc1)Nc1ccc(Cl)cc1Cl do in these assays?
FUS yeast rescue: inactive; 12-LOX inh: inconclusive; gsp antagonist: -7.1%; gsp agonist: -14.7%; Mito fusion yeast: -12.1%

Results for CCCCNC(=O)C[C@H]1C[C@@]2(C(=O)OC)C(=C[C@H](C3CCCC3)O[C@@H]2C)N(Cc2cccc3ccccc23)C1=O ?
FUS yeast rescue: 12.6µM*

What do the screens show for `CCCCNc1c(-c2ccc(SC3CCCCC3)c(OC)c2)nc2ccc(C)cn12`?
FUS yeast rescue: inconclusive; 12-LOX inh: inconclusive; gsp antagonist: -3.2%

Results for COCCCNC(=O)/C(C#N)=C/c1c(C)[nH]c2ccccc12 ?
12-LOX inh: 39.8µM*

How did CC(=O)NCCC(=O)N1Cc2ccccc2CC2(CCCCN2CC2CCCC2)C1 (stereo not given) do in these assays?
12-LOX inh: 6.4%[6.33 µM]

How did Fc1ccc(NC(=S)NCCc2c[nH]c3ccccc23)cc1 do in these assays?
12-LOX inh: -27.1%

What do the screens show for `O=S(=O)(Nc1ccc(O)c(Sc2nc3ccccc3s2)c1)c1cc(Cl)ccc1Cl`?
FUS yeast rescue: inactive; 12-LOX inh: 10µM*

What do the screens show for `CSC(C)C(=O)Nc1ccccc1I` (stereo not given)?
12-LOX inh: -1.4%

What do the screens show for `COc1ccccc1-c1nnc(SCC(=O)N(C(C)C)C(C)C)n1N`?
12-LOX inh: -25.3%

What do the screens show for `Cc1csc(NC(=O)c2cc(-c3ccco3)nc3ccccc23)n1`?
FUS yeast rescue: inactive; 12-LOX inh: 25.1µM*; gsp antagonist: -13.6%; gsp agonist: -226.4%; Mito fusion yeast: -4.3%

How did O=C(CN1CCN(C(=O)c2ccc(-c3nc4ccccc4s3)o2)CC1)Nc1ccccc1Cl do in these assays?
FUS yeast rescue: inactive; 12-LOX inh: inconclusive; gsp antagonist: 17.8µM*; gsp agonist: -3.8%[15.4 µM]; Mito fusion yeast: -2.3%

What do the screens show for `COc1ccc(-c2cccc(CN3CCCC(C)(NC(C)=O)C3)c2)cc1OC` (stereo not given)?
12-LOX inh: -9.3%[176 µM]

What do the screens show for `COc1cc(C(=O)NC(=S)Nc2ccc(Cl)c(C(=O)O)c2)cc(OC)c1OC`?
FUS yeast rescue: inactive; 12-LOX inh: inconclusive; gsp antagonist: -11.6%; gsp agonist: inconclusive; Mito fusion yeast: 2.2%

What do the screens show for `Clc1ccc(-c2ncc3ccccn23)cc1`?
FUS yeast rescue: inactive; 12-LOX inh: inconclusive; gsp antagonist: -10.6%; gsp agonist: 3.6%; Mito fusion yeast: inconclusive

How did CN(C1CCCCC1)S(=O)(=O)c1ccc(C(=O)Nc2ccc(Cl)c3ncsc23)cc1 do in these assays?
12-LOX inh: 0.2%

How did COc1ccc(C(=O)NC(=S)NCCc2ccccc2)cc1 do in these assays?
FUS yeast rescue: inactive; 12-LOX inh: 15.8µM*; gsp antagonist: -15.6%; gsp agonist: -46.3%; Mito fusion yeast: -10.6%

How did COc1ccc(C)cc1-n1nnc(-c2nc(-c3ccncc3)no2)c1N do in these assays?
12-LOX inh: -21.0%

Results for COc1ccc(-n2c(COc3ccc(C)cc3)n[nH]c2=S)cc1 ?
FUS yeast rescue: inactive; 12-LOX inh: inconclusive; gsp antagonist: -21.5%; gsp agonist: -28.5%; Mito fusion yeast: -11.2%

Screening data from PubChem.
